Assay results from the supplement of paper PMC10849652.
Targets with a hit are over-represented here; the source holds about 7,900 in all. About 0.6% of all pairs of compound and target were hits.

Assays:
Experiment in all cases: log2 fold change, soluble protein after heating vs DMSO (PISA); higher = thermal stabilisation; K562 cells, 10 uM, 30 min; active = over 0.2 and 3.5 SD of the protein, either way, in both replicates (recomputed)
[1] = compound: CC1=C(C=C(C=C1)NC(=O)C2=CC(=CC=C2)C(C)(C)C#N)NC3=CC4=C(C=C3)N=CN(C4=O)C
Method in brief: (§1)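 Values are thermal stability changes relative to control samples and are taken from duplicates. They are stated as log2 fold changes. Before quantification by TMTpro 16plex LC-MS/MS with equalised channel sums, K562 cells at 2×10^6 cells/mL were treated with 10 μM compound for 30 min, heated in aliquots for 3 min across 48°C-58°C, pooled, extracted in PBS with 0.5% NP-40 at 4°C, and centrifuged at 21,000xg for 90 min to give the soluble supernatant.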

[2] = compound: CC1=C(C=C(C=C1)NC(=O)C2=CC(=CC=C2)N(C)C)NC(=O)C3=CC=C(C=C3)O
Method in brief: as §1

[3] = compound: CC1=CC=C(C=C1)SC2=C3C=C(SC3=CN=C2)C(=O)N
Method in brief: as §1

[4] = compound: CC1=NC(=CC=C1)C2=C(N=C(N2)C(C)(C)C)C3=CC4=NC=CN=C4C=C3
Method in brief: as §1

Nexturastat A = compound: CCCCN(Cc1ccc(C(=O)NO)cc1)C(=O)Nc1ccccc1 [Nexturastat A]
Method in brief: as §1

vemurafenib = compound: CCCS(=O)(=O)Nc1ccc(F)c(C(=O)c2c[nH]c3ncc(-c4ccc(Cl)cc4)cc23)c1F [vemurafenib]
Method in brief: as §1

[5] = compound: CCCS(=O)(=O)Nc1ccc(F)c(C(=O)c2c[nH]c3ncc(Cl)cc23)c1F
Method in brief: as §1

[6] = compound: CCCc1cc(C)[nH]c(=O)c1CNC(=O)c1cc(-c2ccnc(N3CCN(C)CC3)c2)cc2c1cnn2C(C)C
Method in brief: as §1

givinostat = compound: CCN(CC)Cc1ccc2cc(COC(=O)Nc3ccc(C(=O)NO)cc3)ccc2c1 [givinostat]
Method in brief: as §1

barasertib = compound: CCN(CCCOc1ccc2c(Nc3cc(CC(=O)Nc4cccc(F)c4)[nH]n3)ncnc2c1)CCOP(=O)(O)O [barasertib]
Method in brief: as §1

Measured: log2 fold change

PTPN23 (UniProt Q9H3S7)
inactive: [1] -0.062 | [2] -0.049 | [3] -0.009 | [4] 0.002 | Nexturastat A -0.015 | vemurafenib 0.025 | [5] 0.051 | [6] 0.088 | givinostat 0.107 | barasertib 0.047

PRKAG1 isoform 3 (UniProt P54619)
Chain of UniProt P54619 (P54619 whole entry, looked up): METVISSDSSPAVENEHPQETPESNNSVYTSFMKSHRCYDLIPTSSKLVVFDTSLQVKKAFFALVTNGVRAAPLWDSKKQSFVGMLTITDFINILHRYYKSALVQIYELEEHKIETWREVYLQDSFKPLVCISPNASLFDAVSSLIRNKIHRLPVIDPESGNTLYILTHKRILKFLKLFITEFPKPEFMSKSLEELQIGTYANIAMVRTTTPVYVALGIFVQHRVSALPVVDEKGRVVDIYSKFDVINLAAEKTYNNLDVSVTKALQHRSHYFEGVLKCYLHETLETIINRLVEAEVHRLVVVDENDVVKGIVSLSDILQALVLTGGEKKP
inactive: [1] -0.042 | [2] -0.006 | [3] 0.007 | [4] 0.037 | Nexturastat A -0.01 | vemurafenib 0.026 | [5] 0.002 | [6] -0.026 | givinostat 0.014 | barasertib 0.013

PIK3C3 (UniProt Q8NEB9)
active: Nexturastat A 0.54
inactive: [1] 0.003 | [2] 0.015 | [3] -0.046 | [4] -0.085 | vemurafenib -0.001 | [5] 0.02 | [6] -0.051 | givinostat 0.088 | barasertib -0.015

PPP4R3B (UniProt Q5MIZ7)
Chain of UniProt Q5MIZ7 (Q5MIZ7 whole entry, looked up): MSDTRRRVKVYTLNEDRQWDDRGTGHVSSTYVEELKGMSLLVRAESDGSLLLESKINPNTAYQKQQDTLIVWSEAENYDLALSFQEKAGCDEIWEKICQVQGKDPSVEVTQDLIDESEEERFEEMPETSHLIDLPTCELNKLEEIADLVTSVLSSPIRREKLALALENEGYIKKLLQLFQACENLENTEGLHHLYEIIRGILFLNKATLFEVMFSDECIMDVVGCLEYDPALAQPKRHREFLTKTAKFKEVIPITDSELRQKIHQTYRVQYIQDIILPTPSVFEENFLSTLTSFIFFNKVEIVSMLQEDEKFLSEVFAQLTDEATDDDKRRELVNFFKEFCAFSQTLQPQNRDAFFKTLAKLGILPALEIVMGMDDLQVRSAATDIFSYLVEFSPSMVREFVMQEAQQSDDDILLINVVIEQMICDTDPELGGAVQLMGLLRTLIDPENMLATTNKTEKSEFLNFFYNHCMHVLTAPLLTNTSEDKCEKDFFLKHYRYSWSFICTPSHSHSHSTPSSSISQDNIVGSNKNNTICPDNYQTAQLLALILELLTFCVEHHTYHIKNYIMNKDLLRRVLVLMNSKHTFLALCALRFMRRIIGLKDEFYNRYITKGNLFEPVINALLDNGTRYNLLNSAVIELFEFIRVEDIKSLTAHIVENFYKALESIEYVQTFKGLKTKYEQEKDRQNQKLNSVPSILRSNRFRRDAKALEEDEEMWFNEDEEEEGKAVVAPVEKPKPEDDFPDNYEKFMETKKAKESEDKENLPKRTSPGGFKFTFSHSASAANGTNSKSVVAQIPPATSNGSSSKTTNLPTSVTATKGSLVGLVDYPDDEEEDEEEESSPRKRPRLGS
inactive: [1] 0.006 | [2] 0.014 | [3] 0.008 | [4] 0.024 | Nexturastat A -0.063 | vemurafenib 0.017 | [5] 0.009 | [6] -0.017 | givinostat 0.049 | barasertib 0.029

PXK (UniProt Q7Z7A4)
inactive: [1] 0.017 | [2] -0.059 | [3] -0.041 | [4] 0.011 | Nexturastat A -0.018 | vemurafenib 0.017 | [5] 0.071 | [6] -0.046 | givinostat 0.022 | barasertib 0.002

PEX16 isoform 2 (UniProt Q9Y5Y5)
inactive: [1] 0.017 | [2] 0.038 | [3] 0.083 | [4] 0.146 | Nexturastat A -0.033 | vemurafenib 0.071 | [5] 0.089 | [6] -0.07 | givinostat 0.006 | barasertib -0.007

PDE12 (UniProt Q6L8Q7)
Chain of UniProt Q6L8Q7 (Q6L8Q7 whole entry, looked up): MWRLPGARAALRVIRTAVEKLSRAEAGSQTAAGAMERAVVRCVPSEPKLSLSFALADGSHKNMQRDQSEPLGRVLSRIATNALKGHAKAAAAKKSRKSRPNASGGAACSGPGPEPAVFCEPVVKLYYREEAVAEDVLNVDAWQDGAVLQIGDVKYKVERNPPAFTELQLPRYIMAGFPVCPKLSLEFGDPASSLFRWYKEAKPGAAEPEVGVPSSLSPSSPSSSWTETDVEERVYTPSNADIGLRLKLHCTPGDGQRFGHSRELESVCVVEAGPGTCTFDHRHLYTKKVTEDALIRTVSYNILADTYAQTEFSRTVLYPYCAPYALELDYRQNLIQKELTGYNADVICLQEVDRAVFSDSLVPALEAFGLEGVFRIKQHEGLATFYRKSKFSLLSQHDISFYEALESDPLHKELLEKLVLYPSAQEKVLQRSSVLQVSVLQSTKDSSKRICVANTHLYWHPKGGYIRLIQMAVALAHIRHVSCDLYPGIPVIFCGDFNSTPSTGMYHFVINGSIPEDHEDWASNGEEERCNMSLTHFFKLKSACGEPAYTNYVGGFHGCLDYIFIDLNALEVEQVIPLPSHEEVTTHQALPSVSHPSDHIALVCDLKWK
inactive: [1] 0.049 | [2] 0.006 | [3] 0.024 | [4] 0.026 | Nexturastat A -0.064 | vemurafenib -0.006 | [5] 0.03 | [6] -0.01 | givinostat -0.027 | barasertib 0.014

PURA (UniProt Q00577)
inactive: [1] 0.032 | [2] 0.032 | [3] -0.101 | [4] -0.121 | Nexturastat A 0.112 | vemurafenib -0.111 | [5] -0.143 | [6] 0.144 | givinostat -0.008 | barasertib -0.091

PSMC4 (UniProt P43686)
inactive: [1] 0.016 | [2] 0.013 | [3] -0.049 | [4] -0.036 | Nexturastat A 0.03 | vemurafenib -0.066 | [5] -0.083 | [6] 0.084 | givinostat -0.059 | barasertib -0.042

PSMD2 (UniProt Q13200)
inactive: [1] 0.005 | [2] 0.012 | [3] -0.025 | [4] -0.064 | Nexturastat A 0.024 | vemurafenib -0.091 | [5] -0.014 | [6] 0.136 | givinostat -0.048 | barasertib -0.057

PIP4P2 (UniProt Q8N4L2)
inactive: [1] 0.107 | [2] -0.03 | [3] -0.006 | [4] -0.002 | Nexturastat A -0.092 | vemurafenib -0.013 | [5] 0.041 | [6] -0.045 | givinostat -0.067 | barasertib 0

PSMD11 (UniProt O00231)
Chain of UniProt O00231 (O00231 whole entry, looked up): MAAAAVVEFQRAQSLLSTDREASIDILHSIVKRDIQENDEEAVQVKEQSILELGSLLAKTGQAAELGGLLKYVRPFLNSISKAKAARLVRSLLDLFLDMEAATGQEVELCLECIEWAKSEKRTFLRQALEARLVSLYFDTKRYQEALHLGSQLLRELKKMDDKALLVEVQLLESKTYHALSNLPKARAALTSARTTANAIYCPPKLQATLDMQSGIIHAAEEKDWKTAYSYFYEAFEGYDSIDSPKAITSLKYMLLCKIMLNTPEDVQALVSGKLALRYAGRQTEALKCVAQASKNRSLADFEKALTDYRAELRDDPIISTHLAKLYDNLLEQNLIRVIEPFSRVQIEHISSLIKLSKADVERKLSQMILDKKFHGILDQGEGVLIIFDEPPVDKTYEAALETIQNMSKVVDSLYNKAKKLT
inactive: [1] 0.048 | [2] -0.005 | [3] 0.017 | [4] -0.006 | Nexturastat A 0.124 | vemurafenib -0.031 | [5] 0.058 | [6] 0.047 | givinostat -0.027 | barasertib -0.056

PTGFRN (UniProt Q9P2B2)
inactive: [1] -0.044 | [2] -0.025 | [3] 0.006 | [4] -0.012 | Nexturastat A -0.021 | vemurafenib 0.013 | [5] -0.045 | [6] -0.03 | givinostat 0.007 | barasertib -0.043

PFAS (UniProt O15067)
Chain of UniProt O15067 (O15067 whole entry, looked up): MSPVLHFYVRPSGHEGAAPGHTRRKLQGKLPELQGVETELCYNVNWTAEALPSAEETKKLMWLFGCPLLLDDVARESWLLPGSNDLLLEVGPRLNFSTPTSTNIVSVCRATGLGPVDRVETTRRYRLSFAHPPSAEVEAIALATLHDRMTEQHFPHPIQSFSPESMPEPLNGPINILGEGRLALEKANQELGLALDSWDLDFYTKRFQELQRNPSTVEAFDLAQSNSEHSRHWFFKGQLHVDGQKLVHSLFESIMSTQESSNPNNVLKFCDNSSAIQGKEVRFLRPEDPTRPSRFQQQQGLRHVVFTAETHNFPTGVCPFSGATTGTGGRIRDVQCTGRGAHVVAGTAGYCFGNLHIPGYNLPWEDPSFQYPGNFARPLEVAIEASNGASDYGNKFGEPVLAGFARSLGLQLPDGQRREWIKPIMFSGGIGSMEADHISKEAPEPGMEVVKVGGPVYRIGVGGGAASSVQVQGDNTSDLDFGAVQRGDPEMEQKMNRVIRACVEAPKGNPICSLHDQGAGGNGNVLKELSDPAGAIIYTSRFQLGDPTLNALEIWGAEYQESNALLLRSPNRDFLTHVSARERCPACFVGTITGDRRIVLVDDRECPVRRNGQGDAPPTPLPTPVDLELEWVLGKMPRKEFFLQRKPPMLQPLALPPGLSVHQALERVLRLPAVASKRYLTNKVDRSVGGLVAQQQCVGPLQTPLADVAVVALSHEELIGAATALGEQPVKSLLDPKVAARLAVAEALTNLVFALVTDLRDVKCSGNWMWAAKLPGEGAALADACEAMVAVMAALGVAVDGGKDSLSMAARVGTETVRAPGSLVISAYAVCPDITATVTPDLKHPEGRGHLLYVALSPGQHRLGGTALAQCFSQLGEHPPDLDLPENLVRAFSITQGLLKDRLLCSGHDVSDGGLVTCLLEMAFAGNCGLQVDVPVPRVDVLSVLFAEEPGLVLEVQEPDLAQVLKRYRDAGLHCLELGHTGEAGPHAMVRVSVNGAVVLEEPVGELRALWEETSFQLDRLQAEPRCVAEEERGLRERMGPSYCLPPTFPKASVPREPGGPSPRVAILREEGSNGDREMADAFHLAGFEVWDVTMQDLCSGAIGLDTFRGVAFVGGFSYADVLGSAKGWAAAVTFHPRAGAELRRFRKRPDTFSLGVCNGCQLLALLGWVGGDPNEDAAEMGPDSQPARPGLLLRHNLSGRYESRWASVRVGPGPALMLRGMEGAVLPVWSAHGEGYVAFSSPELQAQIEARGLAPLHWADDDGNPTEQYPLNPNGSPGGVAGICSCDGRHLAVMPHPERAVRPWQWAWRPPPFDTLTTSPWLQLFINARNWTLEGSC
inactive: [1] -0.056 | [2] -0.119 | [3] 0.172 | [4] 0.002 | Nexturastat A -0.081 | vemurafenib 0.032 | [5] -0.003 | [6] -0.039 | givinostat 0.05 | barasertib 0.061

POLA1 (UniProt P09884)
inactive: [1] -0.001 | [2] -0.029 | [3] -0.003 | [4] 0.052 | Nexturastat A -0.064 | vemurafenib 0.064 | [5] 0.053 | [6] 0.024 | givinostat 0.093 | barasertib 0.098

QRSL1 (UniProt Q9H0R6)
Chain of UniProt Q9H0R6 (Q9H0R6 whole entry, looked up): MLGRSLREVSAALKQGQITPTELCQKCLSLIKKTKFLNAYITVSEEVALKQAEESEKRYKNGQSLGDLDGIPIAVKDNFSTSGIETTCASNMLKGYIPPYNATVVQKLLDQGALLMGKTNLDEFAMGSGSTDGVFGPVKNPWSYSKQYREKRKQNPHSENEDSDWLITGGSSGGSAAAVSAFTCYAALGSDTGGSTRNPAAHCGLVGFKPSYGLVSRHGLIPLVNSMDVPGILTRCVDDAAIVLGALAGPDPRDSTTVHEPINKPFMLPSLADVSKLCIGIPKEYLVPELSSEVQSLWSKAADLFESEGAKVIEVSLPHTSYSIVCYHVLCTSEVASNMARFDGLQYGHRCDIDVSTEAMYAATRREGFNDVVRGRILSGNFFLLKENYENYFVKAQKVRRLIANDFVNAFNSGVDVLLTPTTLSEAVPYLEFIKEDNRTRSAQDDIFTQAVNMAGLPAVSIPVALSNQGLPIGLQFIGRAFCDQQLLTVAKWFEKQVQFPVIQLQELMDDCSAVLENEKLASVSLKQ
inactive: [1] -0.001 | [2] -0.079 | [3] 0.018 | [4] 0.041 | Nexturastat A -0.09 | vemurafenib 0.086 | [5] 0.061 | [6] 0.093 | givinostat 0.033 | barasertib 0.044

PPIL1 (UniProt Q9Y3C6)
inactive: [1] -0.002 | [2] 0.023 | [3] 0 | [4] -0.024 | Nexturastat A 0.025 | vemurafenib -0.045 | [5] 0.027 | [6] -0.016 | givinostat -0.038 | barasertib 0.033

PPP1R14A (UniProt Q96A00)
Chain of UniProt Q96A00 (Q96A00 whole entry, looked up): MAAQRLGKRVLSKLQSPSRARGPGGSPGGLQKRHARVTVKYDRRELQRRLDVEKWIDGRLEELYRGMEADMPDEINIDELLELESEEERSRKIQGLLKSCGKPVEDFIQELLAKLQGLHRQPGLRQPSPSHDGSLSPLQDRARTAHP
inactive: [1] -0.002 | [2] -0.04 | [3] 0.004 | [4] 0.051 | Nexturastat A -0.006 | vemurafenib -0.005 | [5] -0.054 | [6] 0.062 | givinostat -0.004 | barasertib 0.013

PDLIM7 (UniProt Q9NR12)
inactive: [1] 0.02 | [2] -0.029 | [3] -0.002 | [4] 0.046 | Nexturastat A -0.016 | vemurafenib 0.026 | [5] 0.032 | [6] 0.001 | givinostat 0.05 | barasertib 0.032

PARN (UniProt O95453)
inactive: [1] -0.038 | [2] -0.004 | [3] 0.004 | [4] 0.013 | Nexturastat A -0.069 | vemurafenib 0 | [5] 0.043 | [6] -0.058 | givinostat 0.059 | barasertib 0.057

PI4K2A (UniProt Q9BTU6)
Chain of UniProt Q9BTU6 (Q9BTU6 whole entry, looked up): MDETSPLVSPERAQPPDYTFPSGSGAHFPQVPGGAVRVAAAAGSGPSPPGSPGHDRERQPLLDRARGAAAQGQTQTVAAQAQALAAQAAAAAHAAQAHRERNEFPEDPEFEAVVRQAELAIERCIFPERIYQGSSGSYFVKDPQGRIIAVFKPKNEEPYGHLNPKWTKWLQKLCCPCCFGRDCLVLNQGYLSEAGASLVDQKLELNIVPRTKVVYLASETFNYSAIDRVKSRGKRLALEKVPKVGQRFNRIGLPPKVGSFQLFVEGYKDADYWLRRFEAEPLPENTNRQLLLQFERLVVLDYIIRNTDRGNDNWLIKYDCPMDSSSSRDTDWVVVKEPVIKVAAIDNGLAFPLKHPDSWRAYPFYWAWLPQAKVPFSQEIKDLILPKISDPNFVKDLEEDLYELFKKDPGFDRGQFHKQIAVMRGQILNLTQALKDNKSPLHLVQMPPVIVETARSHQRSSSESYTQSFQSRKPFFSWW
inactive: [1] -0.037 | [2] -0.02 | [3] 0.004 | [4] 0.023 | Nexturastat A -0.005 | vemurafenib 0.023 | [5] 0.015 | [6] -0.036 | givinostat -0.008 | barasertib -0.011

PDCD6IP (UniProt Q8WUM4)
inactive: [1] 0.032 | [2] -0.079 | [3] 0.077 | [4] 0.058 | Nexturastat A 0.066 | vemurafenib 0.106 | [5] 0.153 | [6] 0.119 | givinostat 0.183 | barasertib 0.135

PRKD2 isoform 3 (UniProt Q9BZL6)
inactive: [1] 0.296 | [2] -0.26 | [3] 0.117 | [4] 0.028 | Nexturastat A 0.006 | vemurafenib 0.024 | [5] 0.058 | [6] 0.083 | givinostat -0.009 | barasertib 0.093

PPP1R35 (UniProt Q8TAP8)
Chain of UniProt Q8TAP8 (Q8TAP8 whole entry, looked up): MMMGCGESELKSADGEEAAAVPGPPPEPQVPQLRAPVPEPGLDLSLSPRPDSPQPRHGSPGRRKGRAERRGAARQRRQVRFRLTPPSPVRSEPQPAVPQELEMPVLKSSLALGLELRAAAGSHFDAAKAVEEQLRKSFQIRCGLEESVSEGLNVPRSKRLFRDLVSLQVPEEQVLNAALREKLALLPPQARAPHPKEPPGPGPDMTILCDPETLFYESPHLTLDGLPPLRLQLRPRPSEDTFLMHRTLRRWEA
inactive: [1] -0.011 | [2] 0.065 | [3] 0.025 | [4] 0.034 | Nexturastat A -0.009 | vemurafenib -0.049 | [5] 0.008 | [6] -0.027 | givinostat 0.112 | barasertib -0.074

PGM3 isoform 4 (UniProt O95394)
inactive: [1] 0.013 | [2] -0.073 | [3] 0.021 | [4] 0.04 | Nexturastat A -0.01 | vemurafenib 0.017 | [5] 0.04 | [6] 0.008 | givinostat -0.044 | barasertib 0.017

PDE2A (UniProt O00408)
inactive: [1] -0.041 | [2] 0.007 | [3] 0.041 | [4] -0.019 | Nexturastat A -0.054 | vemurafenib 0.013 | [5] 0.036 | [6] -0.012 | givinostat -0.043 | barasertib 0.011

PELO (UniProt Q9BRX2)
inactive: [1] -0.005 | [2] -0.051 | [3] 0.042 | [4] -0.039 | Nexturastat A 0.161 | vemurafenib -0.13 | [5] 0.007 | [6] 0.055 | givinostat 0.192 | barasertib 0.045

PKN2 (UniProt Q16513)
inactive: [1] 0.104 | [2] -0.005 | [3] 0.018 | [4] -0.012 | Nexturastat A 0.042 | vemurafenib 0.05 | [5] 0.086 | [6] 0.032 | givinostat 0.034 | barasertib 0.106

PLBD1 (UniProt Q6P4A8)
inactive: [1] 0.005 | [2] -0.023 | [3] 0.032 | [4] -0.039 | Nexturastat A 0.005 | vemurafenib 0.069 | [5] -0.014 | [6] 0.006 | givinostat -0.013 | barasertib 0.027

PRKAR2A (UniProt P13861)
inactive: [1] 0.141 | [2] 0.001 | [3] 0.011 | [4] -0.033 | Nexturastat A 0.008 | vemurafenib -0.021 | [5] -0.021 | [6] 0.019 | givinostat 0.024 | barasertib -0.001
